Assay results reported in PubChem BioAssay (Tox21).
Records with an inconclusive call do not appear. A call without a number means that no potency is given here. Activity calls are given as the source filed them. Calls follow the shape of the dose curve; as a rule, active = well fitted inhibition curve with a large enough effect in the signal ratio in the repeat runs (not every such curve was filed as active); inconclusive = weak or mixed curves, or effect the other way; inactive = flat fitted curve, though single readings scatter; the % refers to the signal ratio.

Test: cAMP Responsive Elements (CRE) small molecule antagonists, cell-based qHTS assay (AID 1963591)
Conditions: CRE-bla HEK293T, beta-lactamase FRET ratio; series mostly up to 92.4 µM
How it was run: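 Reporter line CRE-bla HEK 293T in dialyzed-FBS DMEM; cells preincubated 18 h, treated 3 h with compound plus NKH477 (0.25 uM final); LiveBLAzer FRET, 2 h RT.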

| Compound | Potency |
| --- | --- |
| CCOC=C(C(=O)OCC)C(=O)OCC | inactive |
| CCC(=O)OCc1ccccc1 | inactive |
| O=C1CC[C@H](C(=O)N2CCCCC2)N1 | inactive |
| C=C1CC/C=C(\C)CC[C@@H]2[C@@H]1CC2(C)C | inactive |
| COc1cc(S(N)(=O)=O)cc(C(=O)O)c1OC | inactive |
| C1COCCO1 | inactive |
| CC/C=C/CCO | inactive |
| CC(=O)N1CCN(c2ccc(O)cc2)CC1 | inactive |
| Cc1ncc(CO)c(CN)c1O | inactive |
| CC(C)(C)c1ccc(CCC=O)cc1 | inactive |
| CC1=C(O)C(=O)C(C)O1 (centres undefined) | inactive |
| CCOC(=O)[C@H](CCc1ccccc1)N[C@@H](C)C(=O)N1C(=O)N(C)C[C@H]1C(=O)O | inactive |
| CCCCCCCCCCCCCCCCCC(=O)OCC(CC)CCCC (centres undefined) | inactive |
| NC(=O)Cc1cccc2ccccc12 | inactive |
| Cc1cnccn1 | inactive |
| O=Cc1ccc(Cl)cc1 | inactive |
| CCCCCCCCCCC | inactive |
| CCCCOC(=O)CCS | inactive |
| COc1cc(C(=S)N2CCOCC2)cc(OC)c1OC | inactive |
| CCCC(=O)Nc1ccc(O)c(C(C)=O)c1 | inactive |

| Compound | Potency |
| --- | --- |
| COc1cc2c(Nc3ccc(Br)cc3F)ncnc2cc1OCC1CCN(C)CC1 | inactive |
| CC(=O)c1ccc2c(c1)CCCC2 | inactive |
| c1cnc2cc3c(cc2n1)C1CNCC3C1 | inactive |
| O=Cc1ccc([N+](=O)[O-])cc1 | inactive |
| CCC(=O)O[C@@H]1C[C@H]2CC[C@]1(C)C2(C)C | inactive |
| CCNc1nc(N)nc(Cl)n1 | inactive |
| CN(C)CCCNCCC#N | inactive |
| O=C1CCN(c2ccccc2)N1 | inactive |
| O=C(O)c1ccc(OCCN2CCCCC2)cc1 | inactive |
| C=CC(C)(O)CC/C=C(/C)CCC=C(C)C (centres undefined) | inactive |
| Cc1cc(CCC(=O)OCCOCCOCCOC(=O)CCc2cc(C)c(O)c(C(C)(C)C)c2)cc(C(C)(C)C)c1O | inactive |
| C1CCCC1 | inactive |
| NS(=O)(=O)c1ccccc1OC(F)(F)F | inactive |
| Clc1ccc2c(c1)Nc1ccccc1S2 | inactive |
| CC(C)(O)C(=O)c1ccc(OCCO)cc1 | inactive |
| C[Si](C)(C)O[Si](C)(C)O[Si](C)(C)C | inactive |
| [Cl][Nd]([Cl])[Cl] | inactive |
| O=C(Cn1ccnc1[N+](=O)[O-])NCc1ccccc1 | inactive |
| O=C(O)CC(=O)O | inactive |
